Laboratory results from PubChem BioAssay AID1159606 (Sanford-Burnham Center for Chemical Genomics, 2016).
The whole screen tested about 360,000 compounds, of which about 7,300 (2%) were called active. For the sample, actives were picked, then their nearest neighbours and some compounds at random. Values without a mark were called inactive. Cut-off read from the data, not from the text of the source: active = inhibition above about 50%; inactive = the rest.

Experiment: inhibitors of TWEAK-Fn14 signaling, primary screen, luciferase reporter cells, uHTS (AID 1159606)
Details: TWEAK-stimulated Fn14 reporter cells, luciferase luminescence, 8 h; at 10 µM; active compounds read high

Compared with `CC1=CC=CC2=N/C(=N\S(=O)(=O)c3ccc(F)cc3F)c3ccccc3CN12`, `Cn1c(-c2ccc(F)cc2)cc2onc(-c3ccccc3Cl)c2c1=O` is higher in inhibition: -4.26% for the first, 6.49% for the second.

First: COc1ccccc1NS(=O)(=O)c1ccc(C(=O)N2CCN(c3ccccc3O)CC2)cc1
Second: CCN(CC)S(=O)(=O)c1ccc(C(=O)N2CCN(C3=NS(=O)(=O)c4ccccc43)CC2)cc1
The inhibition of the first is higher: 9.79% for the first, -0.95% for the second.

Going from `O=S(=O)(Nc1ccc(OC(F)(F)F)cc1)c1cccc2nonc12` to `Cc1ccc(NS(=O)(=O)c2cc3c(cc2C)NC(=O)CO3)cc1`, the inhibition rises from -6.65% to 8.45%.

Compared with `O=C(NNC(=O)c1cccc(S(=O)(=O)Nc2ccc(Cl)cc2)c1)c1ccc(=O)[nH]c1`, `O=C(O)c1ccc(/C=C2\SC(=S)N(NC(=O)c3ccc(Br)cc3)C2=O)cc1` is lower in inhibition: 12.3% for the first, 2.06% for the second.

Going from `CC(C)=CC(=O)Nc1nnc(-c2ccc(F)cc2)s1` to `O=C(Nn1cnc2ccccc2c1=O)c1ccc(F)cc1Cl`, the inhibition rises from -55.7% to -23.3%.

Compared with `CCc1ccc(NC(=O)Nc2ccncc2)cc1`, `CCCCOC(=O)c1ccc(NC(c2ccc(C)cc2)P(=O)(OC)OC)cc1` (centres undefined) is higher in inhibition: -5.44% for the first, 4.7% for the second.

Compared with `Cc1cc(=O)oc(C)c1C(=O)Nc1cnc2ccccc2c1`, `COc1cccc2cc(C(=O)N(C)C)c(=O)oc12` is lower in inhibition: 1.75% for the first, 0.46% for the second.

Compared with `CC1(C)OC(=O)C2=C(C[C@@H](C3CC3)O[C@H]2c2ccc(Cl)cc2)O1`, `O=C1/C(=C\c2ccccc2Cl)SC(=S)N1CCC(=O)N1CCCc2ccccc21` is lower in inhibition: 7.97% for the first, 3.74% for the second.

Going from `CC(NC(=O)CCCC1CCCCC1)c1ccc(S(N)(=O)=O)cc1` (centres undefined) to `CC(=O)N1CCN(CC(C)(C)NS(=O)(=O)c2ccc(C)cc2)CC1`, the inhibition rises from 11.9% to 14%.

First: Cc1cc(S(=O)(=O)N2CCOCC2)ccc1OCC(=O)Nc1cccc(C(F)(F)F)c1
Second: CC(=O)N1CCCc2cc(S(=O)(=O)CCC(=O)N3CCN(c4ccccc4)CC3)ccc21
The inhibition of the first is higher: 21.1% for the first, -26.2% for the second.

Compared with `CC(=O)N1c2ccc(S(=O)(=O)N3CCC(C(=O)N4CCN(c5ccccc5)CC4)CC3)cc2CC1C` (centres undefined), `COc1cccc2cc(C(=O)N3CCN(C(=O)c4ccccc4)CC3)c(=O)oc12` is higher in inhibition: -8.65% for the first, 11.9% for the second.

Going from `Cc1ccnc(SCCn2c(N(C)Cc3ccccc3)nc3c2c(=O)n(C)c(=O)n3C)n1` to `O=C(CN1C(=O)/C(=C\c2ccccc2F)SC1=S)Nc1nc2ccccc2s1`, the inhibition rises from -11.8% to 29.6%.

First: O=c1c2ccccc2c(-c2ccc(F)cc2)nn1-c1ccc(C(F)(F)F)cc1
Second: O=C(CN1C(=O)/C(=C\c2ccc(C(F)(F)F)cc2)Sc2ccccc21)NCc1ccco1
The inhibition of the first is lower: -4.84% for the first, 27.1% for the second.

First: CC(=O)N1Cc2cc(C(=O)NCc3cccc(F)c3)nc(-c3cccc(C4=CCCCC4)c3)c2[C@H]1CCO
Second: O=C(NCc1ccccn1)[C@@H]1CCCN1C(=O)[C@@H]1CCCN1C(=O)c1ccccc1
The inhibition of the first is higher: 24.6% for the first, 7.41% for the second.

Going from `CCCCn1c(N)c(N(CCOC)C(=O)CSCC(=O)Nc2cccc(C)c2)c(=O)[nH]c1=O` to `CCCC1C(=O)N2C(N(C)C)=Nc3ccc(C)cc3N2C1=O` (centres undefined), the inhibition falls from 4.51% to -18.1%.

First: C[C@H]([C@@H](O)[C@@H](O)[C@@H](C)C(C)(C)C)[C@H]1CC[C@H]2C3CC[C@H]4C[C@H](OS(=O)(=O)O)[C@@H](OS(=O)(=O)O)C[C@]4(C)[C@H]3CC[C@]12C (some centres undefined)
Second: Cc1ccc(S(=O)(=O)NCC(C)NS(C)(=O)=O)cc1 (centres undefined)
The inhibition of the first is lower: 3.39% for the first, 4.2% for the second.

First: CCCNC(=O)C1(C)CCN(C(=O)c2ccc(F)cc2Cl)C1 (centres undefined)
Second: O=S1(=O)CC(N2CCN(CCO)CC2)CN1Cc1cn(Cc2cccc(Cl)c2)nn1 (centres undefined)
The inhibition of the first is lower: 2.61% for the first, 13.2% for the second.

In the case of `O=S(=O)(Nc1ccc(O)c2ccccc12)c1ccc(OC(F)(F)F)cc1`, the inhibition is reported as 84.1% (active).
In the case of `Cc1ccc(NC(=O)Nc2nnc(-c3ccncc3)s2)cc1`, the inhibition is reported as 54.9% (active).
In the case of `O=[N+]([O-])c1ccc(Oc2ccc(F)cc2Br)c2ccncc12`, the inhibition is reported as 69.9% (active).
With `CC(=O)N1CCCc2cc(S(=O)(=O)N3CCCC(C(=O)N4CCN(c5cccc(Cl)c5)CC4)C3)ccc21` (centres undefined) the inhibition was 87.5% (active).
With `Cn1c(-c2ccc(C(F)(F)F)cc2)cc2onc(-c3ccccc3)c2c1=O` the inhibition was 51.4% (active).
In the case of `CC(C)Nc1ccc(-n2nc3ccccc3[n+]2[O-])cc1`, the inhibition is reported as 62.4% (active).
In the case of `C=CCOc1ccc(/C=C2\SC(=S)N(CCC(=O)O)C2=O)cc1`, the inhibition is reported as 90% (active).
For `COc1cccc2cc(C(N)=O)/c(=N\NC(=O)c3ccccc3)oc12`, the inhibition was 91.4% (active).
With `CCOC(=O)C(NS(=O)(=O)c1ccc(C)cc1)(C(F)(F)F)P(=O)(OCC(C)C)OCC(C)C` (centres undefined) the inhibition was 56.7% (active).
For `O=C(CN1C(=O)/C(=C/c2ccccc2F)Sc2ccccc21)NCc1cccnc1`, the inhibition was 52.7% (active).
